Screens (PubChem BioAssay)
Lassa entry inh = qHTS for Inhibitors of binding or entry into cells for Lassa Virus; Lassa virus pseudotype entry inhibition, cell reporter; Potency, µM (series often up to 37.9 µM), usual class: inhibitors; 300,000 tested, 1.2% active; AID 540256, 2011; calls by dose curve; tested in HEK293 cells; note: nearly all actives have a fitted effect of over 50% in size
VACV mCherry inh = qHTS for Stage-Specific Inhibitors of Vaccinia Orthopoxvirus: mCherry Reporter Primary qHTS; Vaccinia virus mCherry reporter infection, fluorescence; Potency, µM (top dose mostly 36.5 µM), usual class: inhibitors; 310,000 tested, 0.63% active; AID 720579, 2013; calls by dose curve; tested in A549 cells; note: nearly all actives have a fitted effect of over 35% in size
MARV entry inh = qHTS for inhibitors of binding or entry into cells for Marburg Virus. Marburg virus pseudotyped entry inhibition, cell reporter. 300,000 tested, 1.8% active. AID 540276, 2011. Potency, µM (doses to about 37.8 µM), actives largely listed as inhibitors; calls by dose curve; tested in HEK293 cells
Vaccinia Venus = qHTS for Stage-Specific Inhibitors of Vaccinia Orthopoxvirus: Venus Reporter Primary qHTS | Vaccinia virus Venus reporter expression, fluorescence | Potency, µM (series often up to 36.5 µM), actives largely listed as inhibitors | 330,000 tested, 0.46% active; calls by dose curve; tested in A549 cells; note: nearly all actives have a fitted effect of over 30% in size
HCV inhibitor = qHTS Assay for Inhibitors of Hepatitis C Virus (HCV) | Huh7.5.1 HCVcc-Cre infection, luciferase reporter, 44 h | Potency, µM (titrated, usually from 41.8 µM), usual class: inhibitors | 340,000 tested, 3.4% active | AID 651820, 2012; active = well fitted inhibition curve with a large enough effect; inconclusive = small, poorly fitted or top-dose-only effect, or another doubt; inactive = no such curve, though single readings can be large or run the other way
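Antiviral activity was scored by luciferase reporter output from cells infected with HCVcc-Cre (~0.5 moi) in presence of compound, 44 h infection period, cells seeded 1,000/well 4 h prior.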
Of the large screens only hits and unclear results are named; the others gave an inactive call. Most compounds without a hit are left out; they make up all but 4.6% or so of the library.

CCOC(=O)N/N=C/c1cn(CCCOc2ccc(C)cc2)c2ccccc12	Lassa entry inh inconclusive, VACV mCherry inh inconclusive, MARV entry inh 7.1µM
COc1ccc(S(=O)(=O)N2CCN(CCCOc3ccc(F)cc3)CC2)cc1OC	Lassa entry inh inconclusive, MARV entry inh 10µM, HCV inhibitor 11.2µM
CCOC(=O)c1ccc(N2C(=O)c3n[nH]c(-c4ccco4)c3C2c2ccc(C(=O)OC)cc2)cc1 (configuration not stated)	Lassa entry inh inconclusive, MARV entry inh inconclusive (no result: HCV inhibitor)
CCCNC(=S)NC1CC2CCC(C1)N2Cc1ccccc1 (configuration not stated)	MARV entry inh inconclusive
C[C@H]1CN([C@@H](C)CO)C(=O)Cc2cc(NC(=O)CCC(F)(F)F)ccc2O[C@H]1CN(C)Cc1ccc(-c2ccccc2)cc1	VACV mCherry inh 11µM, Vaccinia Venus inconclusive, HCV inhibitor inconclusive (no result: Lassa entry inh, MARV entry inh)
FC(F)(F)c1cnc(-c2cc3c(c(OCC4CCCO4)c2)OCCN(Cc2cccn2-c2nccs2)C3)c(Cl)c1 (configuration not stated)	none (no result: Lassa entry inh, MARV entry inh, HCV inhibitor)
CCOc1ccc(S(=O)(=O)c2cn(Cc3ccccc3C)c3ccc(OC)cc3c2=O)cc1	Lassa entry inh inconclusive, MARV entry inh inconclusive (no result: HCV inhibitor)
COCc1c(C(=O)N2CCCCC2c2cccnc2)cnn1-c1ncc2c(n1)-c1ccccc1CCC2 (configuration not stated)	none (no result: Lassa entry inh, MARV entry inh, HCV inhibitor)
CCCn1cnc2c(SCc3ccccn3)nc(N)nc21	none
COc1ccccc1C(=O)OCc1cc(=O)n2c(C)csc2n1	none (no result: MARV entry inh, HCV inhibitor)
Fc1ccc(/C=C2\CCCC3=C2Nc2ncnn2C3c2ccc(F)cc2)cc1 (configuration not stated)	Lassa entry inh inconclusive, VACV mCherry inh inconclusive, MARV entry inh inconclusive, Vaccinia Venus 18µM, HCV inhibitor inconclusive
CCOc1ccccc1/C=N/Nc1ccccc1[N+](=O)[O-]	HCV inhibitor inconclusive
Oc1cc2c(cc1O)[C@H]1c3ccc(O)c(O)c3OC[C@@]1(O)C2	MARV entry inh inconclusive, HCV inhibitor inconclusive
Cc1cc(C)nc(NC(=O)c2ccc(COc3ccccc3Cl)cc2)c1	Lassa entry inh inconclusive, MARV entry inh inconclusive, HCV inhibitor inconclusive
CCOc1ccc2nc(SCC(=O)NC3CCCCC3)[nH]c2c1	MARV entry inh 10µM
COc1cccc(-c2nn(C)c3sc(C(=O)NCc4ccc(C)o4)cc23)c1	Lassa entry inh inconclusive, VACV mCherry inh inconclusive, MARV entry inh inconclusive, Vaccinia Venus inconclusive, HCV inhibitor 2.82µM
CCOC(=O)c1c(C)oc2c1c1c(c3ccccc32)OCN(Cc2cccnc2)C1	Lassa entry inh inconclusive, HCV inhibitor 6.3µM
CCc1ccc2nc3c(c(C(=O)O)c2c1)CCC3	Lassa entry inh inconclusive (no result: VACV mCherry inh, Vaccinia Venus)
COc1ccc(/C=N/NC(=O)c2cccc(OC(F)(F)C(F)F)c2)cc1O	Lassa entry inh inconclusive
O=C(Nc1ccc(Cl)cn1)c1ccccc1[N+](=O)[O-]	none
CN1CCN(c2ccc(S(=O)(=O)N3CCCCC3)cc2NC(=O)/C=C/c2ccc(OC(F)F)cc2)CC1	Lassa entry inh inconclusive, VACV mCherry inh inconclusive, MARV entry inh inconclusive, Vaccinia Venus 12.6µM, HCV inhibitor inconclusive
S=C(NCC1(c2ccccc2)CCCC1)Nc1ccccc1	HCV inhibitor 10µM (no result: Lassa entry inh, VACV mCherry inh, MARV entry inh, Vaccinia Venus)
CC(C)COc1ccccc1C1CC(=O)Nc2cc3c(cc21)OCO3 (configuration not stated)	VACV mCherry inh inconclusive, MARV entry inh inconclusive, Vaccinia Venus inconclusive (no result: HCV inhibitor)
CCCCCCCn1c2c(c(=N)c3ccccc31)CCC2	VACV mCherry inh inconclusive, Vaccinia Venus inconclusive, HCV inhibitor 1.8µM (no result: Lassa entry inh, MARV entry inh)
COc1ccc(/C=N/NC(=O)c2cccc(OC(F)(F)C(F)F)c2)c(OC)c1OC	Lassa entry inh 10µM, HCV inhibitor inconclusive
CCNc1sc(C(=O)c2cccs2)c(N)c1-c1nc2ccccc2s1	Lassa entry inh inconclusive, MARV entry inh inconclusive, HCV inhibitor 5.01µM
CCn1c(-c2ccccc2F)nc2cc(C(=O)N3CCNC(=O)C3CC(=O)OC)cc(NC(C)=O)c21 (configuration not stated)	none (no result: Lassa entry inh, MARV entry inh, HCV inhibitor)
COc1ccc(/C(C)=N/Nc2nc3ccccc3nc2C)cc1	Lassa entry inh inconclusive, VACV mCherry inh inconclusive, MARV entry inh inconclusive, HCV inhibitor 12.6µM
CCn1c(-c2ccccc2F)nc2cc(NC(C)=O)cc(C(=O)N(C)Cc3ccccn3)c21	none (no result: Lassa entry inh, MARV entry inh, HCV inhibitor)
O=C(Nc1ccc(Br)cc1F)c1cc2nc(-c3ccco3)cc(C(F)(F)Cl)n2n1	MARV entry inh inconclusive (no result: HCV inhibitor)
O=[N+]([O-])c1cnc(Nc2ccc(Cl)cn2)c([N+](=O)[O-])c1	VACV mCherry inh inconclusive, MARV entry inh inconclusive, HCV inhibitor 11µM
Cc1ccc(-c2cn3c(=O)cc(C)[nH]c3n2)cc1	Lassa entry inh 14.6µM (no result: VACV mCherry inh, Vaccinia Venus)
CCCCC1CCC(C(=O)N(CCC(C)C)c2c(N)n(CCCC)c(=O)[nH]c2=O)CC1 (configuration not stated)	VACV mCherry inh 16µM, Vaccinia Venus 11µM (no result: Lassa entry inh, MARV entry inh, HCV inhibitor)
